Source: PubChem BioAssay AID624100 (ICCB-Longwood Screening Facility, Harvard Medical School, 2012)
This is one part of the list. Activity calls are given as the source filed them.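 How the source made its calls: active means average inhibition over replicates above about 50%, so the earlier screening hit is confirmed (limit read from the data); inactive means the rest, counted as false positives.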

Target: Ubiquitin carboxyl-terminal hydrolase isozyme L5 (Homo sapiens) (UniProt Q9Y5K5)
Test: proteasome-bound UCH37 Ub-AMC cleavage inhibition – biochemical, Ub-AMC cleavage rate, fluorescence, confirmation (AID 624100);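 further: based on cleavage rate fitted by regression over a 30 min kinetic read; 0% = proteasome plus Ub-AMC and 100% = Ub-AMC without proteasome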
Details: at 20 µM, active compounds read high

Chain of Ubiquitin carboxyl-terminal hydrolase isozyme L5 (Homo sapiens) (Q9Y5K5 whole entry, looked up): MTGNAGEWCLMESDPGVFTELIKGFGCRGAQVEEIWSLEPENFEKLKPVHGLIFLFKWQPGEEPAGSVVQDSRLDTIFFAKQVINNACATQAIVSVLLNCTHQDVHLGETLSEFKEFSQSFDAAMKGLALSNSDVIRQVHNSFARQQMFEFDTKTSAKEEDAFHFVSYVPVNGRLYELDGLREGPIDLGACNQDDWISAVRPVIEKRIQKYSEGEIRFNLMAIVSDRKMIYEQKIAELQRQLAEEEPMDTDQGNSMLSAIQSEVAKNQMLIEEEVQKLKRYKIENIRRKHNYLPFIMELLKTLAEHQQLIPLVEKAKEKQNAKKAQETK

| SMILES | inhibition |
| --- | --- |
| COc1ccc(N2C(=O)/C(=C/c3ccco3)C(=O)NC2=S)cc1 | 68.9% (active) |
| CCCCCCCCCCCCn1ccc(=N)cc1 | 40.2% (inactive) |
